# Assay outcomes deposited in PubChem BioAssay by National Center for Advancing Translational Sciences (NCATS).
# NS1 inh – inhibitors of influenza NS1 protein function; Potency, µM (titrated, usually from 46.1 µM), for inactives: at the highest dose activity, positive = more growth; 270,000 compounds, 0.4% hits; AID 2326; calls by dose curve; note: potency is the fitted concentration of half-maximal effect; actives are rising curves; nearly all actives have a fitted effect of over 50% in size
#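 Growth recovery, yeast-based: influenza A NS1 expressed in S. cerevisiae causes slow growth, and suppressors are detected by OD600. The parent strain without NS1 is used as positive control.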
# Cruzain Triton – cruzain (T. cruzi) inhibition with detergent; P25779; purified cruzain, Z-FR-AMC fluorescence, 0.01% Triton; Potency, µM, for the others: max response, negative = inhibition, hits mostly inhibitors; 200,000 compounds, 0.43% hits; AID 1478;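 note: potency is the fitted concentration of half-maximal effect; plate controls were neutral wells for no effect and buffer without enzyme for full effect; nearly all actives have a fitted effect of over 40% in size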
# Target sequence (P25779 123-467 limits assumed): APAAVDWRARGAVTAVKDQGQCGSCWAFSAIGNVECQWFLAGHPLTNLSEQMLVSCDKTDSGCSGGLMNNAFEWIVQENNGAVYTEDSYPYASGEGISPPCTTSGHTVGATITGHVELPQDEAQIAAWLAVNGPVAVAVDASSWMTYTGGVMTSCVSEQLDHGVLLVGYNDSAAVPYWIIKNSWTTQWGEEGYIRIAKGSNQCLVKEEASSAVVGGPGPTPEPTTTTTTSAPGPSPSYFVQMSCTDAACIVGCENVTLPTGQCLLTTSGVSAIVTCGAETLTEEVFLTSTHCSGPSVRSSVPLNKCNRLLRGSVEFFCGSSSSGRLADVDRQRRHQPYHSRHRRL
#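 Enzyme 1.5 nM, Z-FR-AMC 2 uM, NaOAc 100 mM pH 5.5, DTT 5 mM, Triton X-100 0.01%; 15 min RT compound preincubation; kinetic ex360/em450, 60 s delta.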
# Cruzain inh noDet – cruzain (T. cruzi) inhibition without detergent. AID 1476. 200,000 compounds, 2.3% hits. P25779. Potency, µM, for inactives: max response, negative = inhibition, usual class: inhibitors. purified cruzain, Z-FR-AMC fluorescence, no detergent;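 note: potency is the fitted concentration of half-maximal effect; plate controls were enzyme without inhibitor for no effect and buffer without enzyme for full effect; nearly all actives have a fitted effect of over 40% in size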
#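 Purified cruzain at 1.5 nM, pre-incubated 15 min with compound at room temperature in 100 mM sodium acetate pH 5.5, 5 mM DTT, 0.00005% Triton X-100. Reaction started with 2 uM Z-FR-AMC; AMC fluorescence increase over 60 s gives rate.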
# Flu NS1 inh – influenza NS1 function inhibition validation | shares compounds with NS1 inh | influenza NS1 function cell assay, 15-point titration | activity change, negative = inhibition, % at 32.9 µM | 1,400 tested, under 10 active | AID 492980; calls by dose curve; note: 0% is about no effect
# PR8 titer – reduces influenza A/PR/8/34 replication in MDCK cells; shares compounds with NS1 inh; MDCK infected influenza A/PR/8/34, virus titer TCID50; hits give low values; virus titer (log TCID50), log10 TCID50 at 5 µM; 95 compounds, 30% hits; AID 504647; call rule not given here
# Numbers without * were called inactive; ? = inconclusive; / = no result given. This excerpt belongs to a sample that is enriched for hits. Unless noted, calls come from the whole dose curve; as a rule, active = well fitted curve in the direction sought with a large enough effect; inconclusive = small, poorly fitted or top-dose-only effect, or another doubt; inactive = no such curve, though single readings can be large; an effect the other way counts as inactive or inconclusive.
SMILES,NS1 inh,Cruzain Triton,Cruzain inh noDet,Flu NS1 inh,others
COC(=O)[C@H](COC(C)(C)C)NC(=O)O[C@H]1C(=O)c2cc(OC)ccc2O[C@@H]1c1ccc(OC)c(Br)c1,/,-2.2%,20.9%,/,
O=C1OC(c2ccccc2)=N/C1=C\N1CCCCC1,-46.2%,-7.3%,-7.2%,/,
CCOC(=O)C1=C(O)/C(=C/c2ccc(OCC(=O)O)c(OCC)c2)SC1=Nc1ccc(C)cc1,18.4%,/,/,/,
COC(=O)C1=C(C)N(Cc2ccc(C)cc2)C(=O)/C1=C\c1ccc(O)c(OC)c1,10µM*,-6.9%,12.7%,?,
COc1ccc(-c2nc3cnc(Oc4cccc(Cl)c4)nc3n(CCC#N)c2=O)cc1,/,4.4%,25.0%,/,
CCCCCn1c(CCNC(=O)CCC)nc2ccccc21,-11.8%,-21.0%,-5.5%,/,
Clc1ccc(-n2ncc3c(NCC4CCCO4)ncnc32)cc1 (configuration not stated),-68.7%,-1.9%,-9.1%,/,
CCc1ccc(NC(=O)C2CCCN2S(=O)(=O)c2ccc3c(c2)CCCC(=O)N3)cc1 (configuration not stated),/,-0.9%,-2.5%,/,
Cc1ccc(Oc2c(C(F)(F)F)oc3c(CN4CCC(C)CC4)c(O)ccc3c2=O)cc1,/,-1.2%,7.5%,/,
O=C(c1ccc(S(=O)(=O)N2CCCCC2)cc1)c1nnc(-c2ccc(Cl)cc2)o1,-7.2%,1.6%,-13.4%,/,
O=C(NCC1CCCO1)C(c1cccs1)N(Cc1cccs1)C(=O)c1ccc(-c2ccccc2)[nH]1 (configuration not stated),12.6µM*,-3.8%,18.2%,-29.7,
CCOC(=O)Cc1csc(N/N=C/c2ccccc2)n1,-4.2%,-7.1%,0.7%,/,
CN(Cc1ccco1)c1cc(-c2ccc3c(c2)OCO3)ncn1,/,-5.9%,-3.0%,/,
COc1ccc(OC)c(S(=O)(=O)N(C)CC(=O)O)c1,1.78µM*,-0.1%,10.8%,3.5,
CC1=c2c(oc3cc(O)c(Nc4c(C)cc(O)cc4O)c(C)c23)=CC(=O)C1=Nc1c(C)cc(O)cc1O,-2.6%,-12.1%,2.5%,/,
COCCNC(=O)c1onc(CCl)c1C(=O)OC,3.0%,2.5%,2.1%,/,
COc1ccc(-c2cc(C(=O)Nc3cc(C)n(Cc4ccc(Cl)cc4)n3)no2)cc1OC,5.01µM*,2.2%,?,-1.0,
Cc1nc2ccc(NC(=O)Cc3c(F)cccc3Cl)cc2s1,3.98µM*,/,/,3.6,
O=C(CSc1nc2ccccc2c(=O)n1-c1ccc(F)cc1)Nc1cc(S(=O)(=O)N2CCOCC2)ccc1Cl,12.6µM*,-0.9%,?,5.7,
COCCn1c(SCc2ccccc2F)nc2c([nH]c3ccccc32)c1=O,/,-0.9%,-4.8%,/,
CC(=O)c1cc2c(cc1O)OC(C)(C)C=C2,/,-3.7%,0.6%,/,
CCc1cccc2nc3c(c([Si](C)(C)C)c12)Cn1c-3cccc1=O,/,-10.7%,16.9%,/,
COc1ccc(NS(=O)(=O)c2ccc(O)c(C(=O)OCC(=O)NC(C)C3CC4CCC3C4)c2)cc1 (configuration not stated),15.8%,/,/,/,
CC(/C=N/NC(=S)Nc1cccc(S(=O)(=O)N(C)C)c1)c1ccccc1 (configuration not stated),-15.0%,-3.3%,-28.0%,/,
CCOC(=O)CBr,/,0.6%,1.0%,/,
SMILES,NS1 inh,Cruzain Triton,Cruzain inh noDet,Flu NS1 inh,others
O=C(Nc1ccc2c(c1)CCC2)c1cc(S(=O)(=O)Nc2ccc(F)cc2)c(Cl)cc1Cl,14.1µM*,-0.8%,20µM*,26.5,PR8 titer=8
COc1ccc(S(=O)(=O)N2CCN(C(=O)C3CC3)CC2)cc1,?,/,/,-2.1,
CC(C)=C[C@H]1[C@@H](C(=O)Oc2ccccc2C(C)C)C1(C)C,0.0%,3.2%,-4.6%,/,
O=C(NCc1ccccc1Cl)c1ccc2c(c1)nnn2C1CCCC1,/,-2.9%,-13.3%,/,
CC(=O)Nc1cccc(NC(=O)CSc2ccc(C(F)(F)F)cc2[N+](=O)[O-])c1,-17.8%,-0.9%,0.7%,/,
CCn1c(CN2CCC(C)CC2)nc2cc(NC(=O)COc3ccc(Cl)c(C)c3)ccc21,/,-4.0%,-9.4%,/,
CS(=O)(=O)C1=NSC2=NC(=O)/C(=C\c3ccc(-c4ccccc4)o3)C(=N)N21,9.2%,-15.8%,23.9%,/,
C[C@]12Cc3cn4c(nc3C=C1CCC1C2CC[C@@]2(C)[C@H]1CC[C@@]2(O)C#N)nc1ccccc14 (some centres not stated),39.8µM*,4.1%,-8.5%,?,
Cc1cc2cc(CN(Cc3ccc4c(c3)OCO4)C(=O)c3ccco3)c(=O)[nH]c2cc1C,?,-8.6%,6.1%,10.7,
Cc1ccc(C(=O)NC(=S)NNS(=O)(=O)c2ccc(C)cc2)cc1,-66.6%,?,-23.9%,/,
Cc1nn(-c2ccccc2)c2[nH]c(=O)c(CNCc3ccc4c(c3)OCO4)cc12,7.94µM*,0.7%,-2.3%,6.8,
CC1(C)C(O)C=C[C@@]2(C)C1CC(=O)O[C@@]1(C)C3=CC(=O)OC(c4ccoc4)[C@]3(C)CCC21 (some centres not stated),/,1.0%,1.4%,/,
CCOC(=O)C1(Cc2cccc(OC)c2)CCCN(C(=O)c2ccc(OC)o2)C1 (configuration not stated),14.0%,/,/,/,
O=C(NCCC1=CCCCC1)c1ccc2c(c1)N(Cc1cccc(Cl)c1)C(=O)c1ccccc1S2(=O)=O,/,-1.0%,?,/,
Cc1cc(C)n2nc(SCC(=O)Nc3c(C)n(C)n(-c4ccccc4)c3=O)nc2n1,5.01µM*,1.7%,-2.7%,7.7,
CCCCCn1c(N)c(-c2nc3ccccc3o2)c2c([N+](=O)[O-])nn(C)c(=O)c21,-3.5%,-7.3%,?,/,
O=C(CSc1nc2ccccc2c(=O)n1-c1ccc(F)cc1)Nc1ccc(N2CCOCC2)cc1,8.3%,-2.2%,6.6%,/,
O=C(CCC(=O)N(CC(=O)NC1CCCCC1)Cc1cccs1)Nc1nccs1,6.31µM*,/,/,7.5,
S=c1nc[nH]c2c1ncn2Cc1ccco1,0.0%,1.2%,4.7%,/,
COc1ccc(N2C(=O)N3[C@H](c4cccc(C)c4)[C@@H]4C(=O)N(Cc5ccccc5)C(=O)[C@@H]4[C@]3(Cc3ccccc3)C2=O)cc1,14.1µM*,/,/,-10.7,PR8 titer=7.5*
Cc1ccc(C(=O)OC/C(O)=C(\C#N)c2nc3ccccc3[nH]2)cc1S(=O)(=O)N1CCOCC1,10µM*,0.0%,13.2%,18.4,
Fc1ccccc1N1CCN(c2ncnc3onc(-c4ccc(Cl)cc4)c23)CC1,/,-0.9%,1.1%,/,
O=c1ccc(-c2ccccc2)nn1Cc1c(F)cccc1Cl,/,-7.3%,-12.7%,/,
Cc1ccc(CNC(=O)c2c[nH]c3ccc(S(=O)(=O)Nc4ccc(C(C)C)cc4)cc3c2=O)cc1,/,-4.8%,?,/,
Cc1ccc(N2C(=O)CC(=O)NC2=O)cc1Cl,10µM*,/,/,20.5,
SMILES,NS1 inh,Cruzain Triton,Cruzain inh noDet,Flu NS1 inh,others
Cc1nn(-c2ccccc2)c(N2CCCC2)c1/C=N/O,-0.2%,-1.5%,4.2%,/,
N/N=c1\sc2ccccc2n1-c1ccccc1,11.2µM*,-3.4%,15.8µM*,24.6,PR8 titer=8
O=C1CN(C(=O)COC(=O)c2ccc(N3CCCCCC3)c([N+](=O)[O-])c2)c2ccccc2N1,10µM*,-6.9%,-12.7%,20.7,
O=C(Nc1ccc(C(=O)N2CCN(c3ccc(Cl)cc3)CC2)cc1)c1nsc2ccccc12,/,-2.0%,-9.6%,/,
CC(NCc1ccc(S(N)(=O)=O)cc1)C(=O)N1c2ccccc2CC1C (configuration not stated),7.94µM*,/,/,3.0,
COc1cccc(Cn2c(=O)c(-c3cccs3)nc3cnc(N4CCNCC4)nc32)c1,/,-10.9%,?,/,
